Inconclusive results are not listed. Where a call stands in place of a potency, no number is given. The source made the active and inactive calls. Unless noted, calls come from the whole dose curve; as a rule, active = well fitted curve in the direction sought with a large enough effect; inconclusive = small, poorly fitted or top-dose-only effect, or another doubt; inactive = no such curve, though single readings can be large; an effect the other way counts as inactive or inconclusive.
These compounds were tested against Guanidinoacetate N-methyltransferase (Homo sapiens) (UniProt Q14353) (assay: Confirmatory Screen for Target Class Profiling of Small Molecule Inhibitors of Methyltransferases (AID 1745852; calls by dose curve; note: potency is the fitted concentration of half-maximal effect)). Details: MTase-Glo luminescence, SAH detection, recombinant enzyme; activity change, negative = inhibition: at 57.3 µM (top of the series).
`CN1C[C@H](CNC(=O)OCc2ccccc2)C[C@@H]2c3cccc4c3c(cn4C)C[C@H]21` gave an activity change, negative = inhibition of 5.68%. Compound `N#CC(C#N)=Cc1ccc(O)c(O)c1` has an activity change, negative = inhibition of 1.06%. In the case of `Nc1ccncc1`, the Potency was 30.6 µM (active). With `CC[C@@H](CO)NC(=O)[C@@H]1C=C2c3cccc4c3c(cn4C)C[C@H]2N(C)C1` the activity change, negative = inhibition was -1.19%. `CC(C)=CCOc1c2occc2cc2ccc(=O)oc12` gave an activity change, negative = inhibition of -1.68%. `CC[N+](CC)(CC)CC` gave an activity change, negative = inhibition of 3.74%.

Each compound was assayed against Nicotinamide N-methyltransferase (Homo sapiens) (UniProt P40261) in the same assay as above. Details: MTase-Glo luminescence, SAH detection, recombinant enzyme; measured here: NNMT max response; stronger effect = lower value.
Chain of Nicotinamide N-methyltransferase (Homo sapiens) (P40261 whole entry, looked up): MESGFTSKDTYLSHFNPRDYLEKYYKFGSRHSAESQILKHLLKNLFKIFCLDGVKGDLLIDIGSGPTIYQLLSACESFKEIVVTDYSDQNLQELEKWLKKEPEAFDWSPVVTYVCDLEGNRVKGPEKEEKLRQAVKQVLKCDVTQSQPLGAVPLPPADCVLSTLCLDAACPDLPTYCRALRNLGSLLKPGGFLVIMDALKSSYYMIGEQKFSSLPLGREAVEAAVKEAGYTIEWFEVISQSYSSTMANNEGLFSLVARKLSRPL
For `CN1C[C@H](CNC(=O)OCc2ccccc2)C[C@@H]2c3cccc4c3c(cn4C)C[C@H]21`, the activity was -16.1%. `N#CC(C#N)=Cc1ccc(O)c(O)c1` gave an activity of -6.68%. `Nc1ccncc1` showed an activity of -30.8%. `CC[C@@H](CO)NC(=O)[C@@H]1C=C2c3cccc4c3c(cn4C)C[C@H]2N(C)C1` was tested, and the activity was -2.9%. With `CC(C)=CCOc1c2occc2cc2ccc(=O)oc12` the activity was -26.3%. `CC[N+](CC)(CC)CC` showed an activity of -4.15%.

These compounds were tested against Phenylethanolamine N-methyltransferase (Homo sapiens) (UniProt P11086) in the same assay as above. Details: MTase-Glo luminescence, SAH detection, recombinant enzyme; measured here: PNMT max response; stronger effect = lower value.
Chain of Phenylethanolamine N-methyltransferase (Homo sapiens) (P11086 whole entry, looked up): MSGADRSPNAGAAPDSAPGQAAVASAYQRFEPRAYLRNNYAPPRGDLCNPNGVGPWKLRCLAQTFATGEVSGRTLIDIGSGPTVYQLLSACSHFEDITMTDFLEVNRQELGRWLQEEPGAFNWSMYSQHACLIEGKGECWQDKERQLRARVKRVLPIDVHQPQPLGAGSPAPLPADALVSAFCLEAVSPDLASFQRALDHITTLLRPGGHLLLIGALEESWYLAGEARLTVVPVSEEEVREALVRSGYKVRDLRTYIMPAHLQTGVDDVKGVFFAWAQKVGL
In the case of `CN1C[C@H](CNC(=O)OCc2ccccc2)C[C@@H]2c3cccc4c3c(cn4C)C[C@H]21`, the activity was -5.43%. For `N#CC(C#N)=Cc1ccc(O)c(O)c1`, the activity was -1.74%. Compound `Nc1ccncc1` has an activity of -0.809%. `CC[C@@H](CO)NC(=O)[C@@H]1C=C2c3cccc4c3c(cn4C)C[C@H]2N(C)C1` gave an activity of -4.59%. Work on `CC(C)=CCOc1c2occc2cc2ccc(=O)oc12` yielded an activity of -3.85%. With `CC[N+](CC)(CC)CC` the activity was 4.2%.

The compounds below were run against Metallo-beta-lactamase type 2 (Klebsiella pneumoniae) (UniProt C7C422) (assay: qHTS to identify inhibitors of the New Delhi Metallo-beta-lactamase (NDM): assay validation screen against the NCATS LOPAC Collection (AID 1794843)). Details: NDM-1 enzyme, nitrocefin hydrolysis, absorbance 485 nm; series mostly up to 38.4 µM.
Chain of Metallo-beta-lactamase type 2 (Klebsiella pneumoniae) (C7C422 whole entry, looked up): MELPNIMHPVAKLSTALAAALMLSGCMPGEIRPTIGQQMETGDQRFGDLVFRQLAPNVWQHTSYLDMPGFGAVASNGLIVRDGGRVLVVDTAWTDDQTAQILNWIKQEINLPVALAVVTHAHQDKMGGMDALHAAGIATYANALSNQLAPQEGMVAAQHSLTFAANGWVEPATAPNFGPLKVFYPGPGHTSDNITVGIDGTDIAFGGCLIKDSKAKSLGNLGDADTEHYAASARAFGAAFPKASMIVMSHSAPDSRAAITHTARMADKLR
Outline: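 Absorbance at 485 nm from nitrocefin turnover (50 uM solution added), read at plateau, gives the read-out. Compounds in DMSO were incubated first with 2 nM final NDM-1 in pH 7.0 HEPES buffer containing 1 uM ZnSO4 and 0.01% Tween20.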
`O=c1[nH]c2ccccc2n1C1CCN(CCCC(c2ccc(F)cc2)c2ccc(F)cc2)CC1` was tested, and the outcome was “inactive”. For `CC(O)(CS(=O)(=O)c1ccc(F)cc1)C(=O)Nc1ccc(C#N)c(C(F)(F)F)c1` (stereo not drawn), the outcome was “inactive”. `NN=C(N)N` was tested, and the outcome was “inactive”. `Cc1ncc(CNC(=O)N(CCCl)N=O)c(N)n1` was tested, and the outcome was “inactive”. `O=C1NCN(c2ccccc2)C12CCN(CC1COc3ccccc3O1)CC2` (stereo not drawn) was tested, and the outcome was “inactive”. With `CC(CCc1ccccc1)NC(C)C(O)c1ccc(O)cc1` (stereo not drawn) the outcome was “inactive”. For `CC[C@@H](CO)NC(=O)[C@@H]1C=C2c3cccc4[nH]cc(c34)C[C@H]2N(C)C1`, the outcome was “inactive”. In the case of `CN1C[C@H](CNC(=O)OCc2ccccc2)C[C@@H]2c3cccc4c3c(cn4C)C[C@H]21`, the outcome was “inactive”. In the case of `CC(=O)[C@H]1CC[C@H]2[C@@H]3CC[C@H]4C[C@H](O)CC[C@]4(C)[C@H]3C(=O)C[C@]12C`, the outcome was “inactive”. For `CC(=O)[C@H]1CC[C@H]2[C@@H]3CC[C@H]4C[C@](C)(O)CC[C@]4(C)[C@H]3CC[C@]12C`, the outcome was “inactive”. `NCC(O)c1ccc(O)cc1` (stereo not drawn) was tested, and the outcome was “inactive”. With `c1ccc(C2CC2)c(OCC2=NCCN2)c1` the outcome was “inactive”. For `COc1ccccc1N1CCNCC1`, the outcome was “inactive”. For `CCCN1CCC[C@@H]2Cc3[nH]ncc3C[C@H]21`, the outcome was “inactive”. In the case of `Cc1cccc(C)c1NC1=NCCCS1`, the outcome was “inactive”. `Nc1ccncc1` was tested, and the outcome was “inactive”. `CC[C@@H](CO)NC(=O)[C@@H]1C=C2c3cccc4c3c(cn4C)C[C@H]2N(C)C1` was tested, and the outcome was “inactive”. `NCC(CC(=O)O)c1ccc(Cl)cc1` (stereo not drawn) was tested, and the outcome was “inactive”. With `CC(C)=CCOc1c2occc2cc2ccc(=O)oc12` the outcome was “inactive”. In the case of `c1ccc2c(c1)OCC(C1=NCCN1)O2` (stereo not drawn), the outcome was “inactive”. In the case of `CCC1(C2=NCCN2)Cc2ccccc2O1` (stereo not drawn), the outcome was “inactive”. For `C[C@@H]1O[C@@H](O[C@H]2C[C@@H](O)[C@]3(CO)[C@H]4[C@H](O)C[C@]5(C)[C@@H](C6=CC(=O)OC6)CC[C@]5(O)[C@@H]4CC[C@]3(O)C2)[C@H](O)[C@H](O)[C@H]1O`, the outcome was “inactive”. With `Cc1ccc(S(=O)(=O)N[C@@H](CCCCN)C(=O)CCl)cc1` the outcome was “inactive”. `CCCN1CCC[C@@H]2Cc3nc(N)ncc3C[C@H]21` was tested, and the outcome was “inactive”.

What follows are compounds tested against Glutathione peroxidase 1 (Homo sapiens) (UniProt P07203) (assay: Primary qHTS Assay for Inhibitors of Recombinant Selenoprotein Glutathione Peroxidase 1 (GPX1) (AID 1845191; note: nearly all actives have a fitted effect of over 65% in size)). Details: recombinant GPX1, GR-coupled NADPH fluorescence, 15 min; series mostly up to 48.8 µM.
Chain of Glutathione peroxidase 1 (Homo sapiens) (P07203 whole entry, looked up): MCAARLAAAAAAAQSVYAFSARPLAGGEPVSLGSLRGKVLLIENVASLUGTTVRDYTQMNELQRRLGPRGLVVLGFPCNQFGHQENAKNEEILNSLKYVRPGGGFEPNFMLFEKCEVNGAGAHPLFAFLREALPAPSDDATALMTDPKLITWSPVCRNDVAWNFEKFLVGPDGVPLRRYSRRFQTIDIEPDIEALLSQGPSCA
Outline: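 GR-coupled assay: compounds preincubated 30 min at room temperature with GPX1, then reaction started with CHP; final 10 nM GPX1, 1 mM GSH, 0.5 mM CHP, 0.5 mM NADPH, 100 nM GR, 0.01% BSA, pH 7.5 Tris buffer. NADPH fluorescence (340/450 nm) read at 0 and 15 min.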
`Cc1sc2c(c1C)C(c1ccc(Cl)cc1)=N[C@@H](CC(=O)OC(C)(C)C)c1nnc(C)n1-2` was tested, and the Potency was “inactive”. With `O=c1[nH]c2ccccc2n1C1CCN(CCCC(c2ccc(F)cc2)c2ccc(F)cc2)CC1` the Potency was “inactive”. With `CC(O)(CS(=O)(=O)c1ccc(F)cc1)C(=O)Nc1ccc(C#N)c(C(F)(F)F)c1` (stereo not drawn) the Potency was “inactive”. In the case of `NN=C(N)N`, the Potency was “inactive”. `Cc1ncc(CNC(=O)N(CCCl)N=O)c(N)n1` was tested, and the Potency was “inactive”. For `O=C1NCN(c2ccccc2)C12CCN(CC1COc3ccccc3O1)CC2` (stereo not drawn), the Potency was “inactive”. With `CC(CCc1ccccc1)NC(C)C(O)c1ccc(O)cc1` (stereo not drawn) the Potency was “inactive”. With `CC[C@@H](CO)NC(=O)[C@@H]1C=C2c3cccc4[nH]cc(c34)C[C@H]2N(C)C1` the Potency was “inactive”. For `CN1C[C@H](CNC(=O)OCc2ccccc2)C[C@@H]2c3cccc4c3c(cn4C)C[C@H]21`, the Potency was “inactive”. For `CC(=O)[C@H]1CC[C@H]2[C@@H]3CC[C@H]4C[C@H](O)CC[C@]4(C)[C@H]3C(=O)C[C@]12C`, the Potency was “inactive”. `CC(=O)[C@H]1CC[C@H]2[C@@H]3CC[C@H]4C[C@](C)(O)CC[C@]4(C)[C@H]3CC[C@]12C` was tested, and the Potency was “inactive”. For `NCC(O)c1ccc(O)cc1` (stereo not drawn), the Potency was “inactive”. With `N#CC(C#N)=Cc1ccc(O)c(O)c1` the Potency was “inactive”. With `c1ccc(C2CC2)c(OCC2=NCCN2)c1` the Potency was “inactive”. With `COc1ccccc1N1CCNCC1` the Potency was “inactive”. In the case of `CCCN1CCC[C@@H]2Cc3[nH]ncc3C[C@H]21`, the Potency was “inactive”. `Cc1cccc(C)c1NC1=NCCCS1` was tested, and the Potency was “inactive”. For `Nc1ccncc1`, the Potency was “inactive”. With `CC[C@@H](CO)NC(=O)[C@@H]1C=C2c3cccc4c3c(cn4C)C[C@H]2N(C)C1` the Potency was “inactive”. For `NCC(CC(=O)O)c1ccc(Cl)cc1` (stereo not drawn), the Potency was “inactive”. For `CC(C)=CCOc1c2occc2cc2ccc(=O)oc12`, the Potency was “inactive”. In the case of `c1ccc2c(c1)OCC(C1=NCCN1)O2` (stereo not drawn), the Potency was “inactive”. For `CCC1(C2=NCCN2)Cc2ccccc2O1` (stereo not drawn), the Potency was “inactive”. With `C[C@@H]1O[C@@H](O[C@H]2C[C@@H](O)[C@]3(CO)[C@H]4[C@H](O)C[C@]5(C)[C@@H](C6=CC(=O)OC6)CC[C@]5(O)[C@@H]4CC[C@]3(O)C2)[C@H](O)[C@H](O)[C@H]1O` the Potency was “inactive”. With `Cc1ccc(S(=O)(=O)N[C@@H](CCCCN)C(=O)CCl)cc1` the Potency was “inactive”. For `CCCN1CCC[C@@H]2Cc3nc(N)ncc3C[C@H]21`, the Potency was “inactive”.
